GLP1R inv ag: GLP-1 receptor (human) inverse agonism | Potency, µM (series often up to 38.3 µM), without a hit: at the top dose activity change, negative = inhibition, actives largely listed as inhibitors | 1.6% of 410,000 active | HEK293 GLP-1R CRE-luciferase, luminescence, 24 h; GLP-1R form is constitutively active | P43220; also: % is scaled to controls: 0 for no effect and ±100 for the full control effect; nearly all actives have a fitted effect of over 55% in size
Target sequence (P43220 whole entry, looked up): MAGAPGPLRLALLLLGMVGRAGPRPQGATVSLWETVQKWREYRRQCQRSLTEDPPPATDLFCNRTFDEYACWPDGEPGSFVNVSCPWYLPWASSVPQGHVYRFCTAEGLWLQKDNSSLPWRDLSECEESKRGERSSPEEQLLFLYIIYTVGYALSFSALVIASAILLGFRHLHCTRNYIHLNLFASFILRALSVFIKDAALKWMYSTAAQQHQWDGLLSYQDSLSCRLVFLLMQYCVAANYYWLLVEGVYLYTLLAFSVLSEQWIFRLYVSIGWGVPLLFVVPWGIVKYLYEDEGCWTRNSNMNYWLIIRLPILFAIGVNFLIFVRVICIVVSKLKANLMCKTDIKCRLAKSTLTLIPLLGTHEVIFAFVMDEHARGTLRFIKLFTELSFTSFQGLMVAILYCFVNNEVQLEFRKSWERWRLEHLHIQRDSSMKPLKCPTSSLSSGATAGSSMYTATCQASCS
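Cells are plated, allowed 12 hours at 37 deg C, then treated with compounds for 24 hr before luciferase detection reagent is added and luminescence is read after 12 min at room temperature. The HEK293 line carries constitutively active GLP-1R with a cAMP-responsive reporter.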
HEK293 tox: cytotoxicity in counter-screen for GLP-1R inverse agonists | HEK293 cAMP-luciferase reporter cells, luminescence, 24 h | Potency, µM (doses to about 38.3 µM), inactives show at the top dose activity change, negative = inhibition, usual class: inhibitors | 0.13% of 410,000 active | AID 624418;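 also: loss of luciferase light is scored as toxicity; % is scaled to controls: 0 for no effect and ±100 for the full control effect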
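Seeding density was 200 cells/uL; after overnight-length (12 h) culture, 23 nL compounds went on for 24 h at 37 °C. Readout used a luciferase detection reagent, luminescence taken after 12 min at room temperature.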
GLP1R ag: GLP-1 receptor (human) agonism | P43220 | HEK293 GLP-1R CRE-luciferase, luminescence, 4-6 h; cells express a hypersensitive GLP-1R form | Potency, µM (top dose mostly 45.6 µM), for inactives: at the highest dose activation, hits mostly activators | 0.007% of 380,000 active | AID 624172; also: % of control where 0% means no effect
RGS4 inh: blocks human RGS4-accelerated GTP hydrolysis; Potency, µM (doses to about 114 µM), for inactives: at the highest dose activity change, negative = inhibition, usual class: inhibitors; 0.039% of 390,000 active; AID 504845; Transcreener GDP fluorescence polarization, RGS4-accelerated GTP hydrolysis; P49798; also: % is scaled to controls: 0 for no effect and ±100 for the full control effect; nearly all actives have a fitted effect of over 75% in size
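MLSMR compounds (23 nl, pin-transferred) preincubated 10 min at room temperature with a 500nM (2x) first reagent, then RGS4 at 900nM (2x) plus Transcreener GDP mix added; fluorescence polarization (620/688 nm) read before and after 90 min at 30 °C.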
PTHR1 agonist: activates the human parathyroid hormone receptor PTHR1; Q03431; HEK293 GP2 PTHR1 cells, GloSensor cAMP luminescence, 1 h; Potency, µM (titrated, usually from 115 µM), for the others: at the top dose activation, usual class: activators; 0.075% of 410,000 active; also: nearly all actives have a fitted effect of over 55% in size
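HEK-293-derived GP2 cells expressing PTHR1 and a GloSensor cAMP reporter, 3,000/well, plated overnight, given luciferin plus IBMX (each 0.5 mM as added) for 1 h at 37 °C, then compound for 1 h at 37 °C. Luminescence was read after 15 min at room temperature.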
Active calls of the source: *; i = inactive; ? = inconclusive; . = no result given; ! = not active in a repeat; [ ] = another dose, or the depositor's remark. Most compounds without a hit are left out; they make up all but 1.7% or so of the library. Calls follow the shape of the dose curve; as a rule, active = well fitted curve in the direction sought with a large enough effect; inconclusive = small, poorly fitted or top-dose-only effect, or another doubt; inactive = no such curve, though single readings can be large; an effect the other way counts as inactive or inconclusive. Potency is read from the fitted curve at half-maximal effect.

SMILES	GLP1R inv ag	HEK293 tox	GLP1R ag	RGS4 inh	PTHR1 agonist
CCc1cc(C(=O)N2CCc3c([nH]c4ccccc34)C2c2ccc(OC)cc2F)no1 (stereo not given)	?	1%	10%	?	-3%
Cc1cccc(S(=O)(=O)Nc2cc(Cl)ccc2N2CCOCC2)c1	10µM*	-2%	7%	-3%	-14%
Cn1nnnc1SCC1=C(C(=O)O)N2C(=O)[C@@H](NC(=O)[C@H](OC=O)c3ccccc3)[C@H]2SC1	.	.	-5%	.	.
CCCCCNC(=O)C(c1ccccc1)n1c(=O)c(-c2cc3ccccc3[nH]2)nc2ccccc21 (stereo not given)	?	i	.	.	-14%
CN1CCN(CCCNC(=O)c2ccc3c(c2)N(Cc2ccc(F)cc2)CCS3)CC1	5.6µM*	-27%	14%	-9%	i
CCCC(=O)O[C@]1(C(=O)COC(=O)CC)[C@@H](C)C[C@H]2[C@@H]3CCC4=CC(=O)C=C[C@@]4(C)[C@@]3(F)[C@H](O)C[C@@]21C	.	.	-4%	.	.
COc1ccc2nc(C)cc(Nc3ccc(N4CCN(C)CC4)cc3)c2c1	5.6µM*	?	11%	8%	-15%
O=C(O)Cc1c[nH]c2ccc(O)cc12	24%	-10%	-12%	21µM*!	i
CC(=O)C[C@H]1[C@H](O[C@H]2[C@H](OC(C)C(=O)N[C@@H](C)C(=O)N[C@H](CCC(=O)N[C@@H](CCCCN)C(=O)N[C@H](C)C(=O)O)C(N)=O)[C@@H](NC(=O)O)C(O)O[C@@H]2CO)O[C@H](CO)[C@@H](O)[C@@H]1O (stereo not given in full)	.	.	16%	.	.
COc1ccc(C(=O)NCC(c2ccco2)N2CCc3ccccc3C2)c(OC)c1 (stereo not given)	?	-5%	3%	.	i
Cc1ccccc1NC(=O)Nc1cc(-c2ccccc2)nn1C	-21%	-7%	-1%	-16%	-34%
CC1(C)C([N+](=O)[O-])C(c2ccc(F)cc2)NC(c2ccc(F)cc2)C1[N+](=O)[O-] (stereo not given)	10µM*	25%	-2%	-12%	-7%
CCOc1cc(CNc2ccc3c(c2)OCCO3)cc(Br)c1OCC	2.2µM*	-29%	1%	-11%	-9%[57.5 µM]
Cc1ccc(-n2nc(CO)c(C(=O)NCCO)n2)cc1	3%	3%	.	3%	i
CC(C)(C)c1ccc(C2CC2C(=O)N/N=C\c2ccc[nH]2)cc1 (stereo not given)	1.1µM*	?	11%	-42%	-29%
COc1ccccc1C(=O)NNC(=O)c1nn(Cc2ccccc2)c(=O)c2ccccc12	?	10µM*	10%	12%	i
O=C(N/N=C/c1ccccn1)c1cc(C2CC2)nc2ccccc12	-11%	-20%	12%	-3%	-1%
NS(=O)(=O)c1cccc(NC(=O)c2ccc(NS(=O)(=O)c3cccc([N+](=O)[O-])c3)cc2)c1	2%	-6%	-10%	31%	5%
CC[C@H](NC(C)C)[C@H](O)c1ccc(O)c2[nH]c(=O)ccc12	.	.	32%	24µM*!	.
Cc1cc(NC(=O)c2sc(Nc3cccc(C(F)(F)F)c3)nc2N)no1	5µM*	8%	0%	33%	-16%[57.5 µM]
CN(C(=O)CSc1nc2ccc(NC(=O)c3ccccc3)cc2s1)c1ccccc1	-26%	-21%	.	5%	-5%
CN(CC(=O)N1CCOCC1)Cc1c(Cl)cccc1NC(=O)c1ccccc1	.	.	-4%	.	.
Cc1ccc(O)c(-c2n[nH]c3c2C(c2ccccc2F)N(Cc2ccco2)C3=O)c1 (stereo not given)	-22%	-13%	.	21%	-73%
CCCC1=Nc2cc(C(=O)NCCN3CCOCC3)ccc2Sc2ccccc21	?	-1%	6%	26%[11.4 µM]	-18%
Cc1ccc(NC(=O)CNC(=O)C23CC4CC(CC(C4)C2)C3)nc1	-8%	0%	5%	.	-1%
CCN(CC)c1ccc(/C=N/Nc2nc(C)cc(C)n2)cc1	11µM*	?	10%	-3%	i
